The panel holds about 83,000 compounds, 20% with a hit somewhere; the sample as a whole holds those more often.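 In brief: 96-well plates, 48 h treatment, single concentration, percent growth endpoint.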 Unmarked numbers belong to inactive results. Activity calls are given as the source filed them. The calls were made as follows: active = growth percent below 10; inactive = the rest.

Test systems include DU-145 prostate; K-562 leukemia; MALME-3M melanoma; MDA-MB-231 breast; RXF 393 renal; SF-268 CNS; SF-295 CNS; SF-539 CNS; UACC-257 melanoma; HCT-15 colon; HT29 colon; SNB-75 CNS; SNB-19 CNS; U251 CNS; PC-3 prostate; SK-MEL-5 melanoma; UACC-62 melanoma; LOX IMVI melanoma; SK-MEL-28 melanoma; M14 melanoma.
Assay in all cases: NCI-60 one-dose screen, 48 h (100 = growth as untreated, 0 = no growth, -100 = all killed)
Common to all, as to details: 10 µM unless noted

As for `CCCCn1c(=O)[nH]c(N)c(C(c2ccc(F)cc2)c2c(N)[nH]c(=O)n(CCCC)c2=O)c1=O`, the growth was 79.1% with DU-145 prostate; 52.9% in the assay with K-562 leukemia; 87.7% with MALME-3M melanoma; 62.9% with MDA-MB-231 breast; 65.5% with RXF 393 renal; 54.1% with SF-268 CNS. Further, the growth in the assay on SF-295 CNS is 56.8%; in the assay on SF-539 CNS, 75.3%; in the assay on UACC-257 melanoma, 65.9%; with HCT-15 colon, 95.7%; in the assay on HT29 colon, 66.4%; in the assay with SNB-75 CNS, 62.2%. Moreover, the growth in the assay with SNB-19 CNS is 74%; in the assay on U251 CNS it was 65.3%; in the assay with PC-3 prostate, 53.9%; in the assay on SK-MEL-5 melanoma, 36.7%; with UACC-62 melanoma, 55.6%; in the assay with LOX IMVI melanoma, 58.9%. In the assay with SK-MEL-28 melanoma, the growth is 74.7%.
For `CC(C)(C)CC(C)(C)Nc1c(-c2ccc(-c3ccccc3)cc2)nc2cnccn12`, the growth with DU-145 prostate is 94.9%; with K-562 leukemia it was 62.7%; in the assay on MALME-3M melanoma, 108%; in the assay on MDA-MB-231 breast, 90.6%; with RXF 393 renal, 94.4%; in the assay on SF-268 CNS it was 81.5%. For the same compound, the growth in the assay with SF-295 CNS was 97.6%; in the assay on SF-539 CNS, 90.5%; in the assay on UACC-257 melanoma, 83.3%; in the assay on M14 melanoma it was 89.2%; in the assay on HCT-15 colon, 84.5%; in the assay on SNB-75 CNS, 88.7%. For the same compound, the growth is 94.3% with SNB-19 CNS; 59.7% in the assay on U251 CNS; 65.4% in the assay on PC-3 prostate; 101% in the assay with SK-MEL-5 melanoma; 75.9% in the assay on UACC-62 melanoma; 97.2% with LOX IMVI melanoma. Further, in the assay with SK-MEL-28 melanoma, the growth is 100%.
As for `CC(C)OC(=O)NNC(=O)c1ccncc1`, the growth in the assay with DU-145 prostate is 111%; in the assay on K-562 leukemia it was 110%; in the assay on MALME-3M melanoma, 93%; with MDA-MB-231 breast, 108%; with RXF 393 renal, 120%; in the assay with SF-268 CNS it was 104%. For the same compound, the growth in the assay with SF-295 CNS was 113%; in the assay with SF-539 CNS it was 97.2%; in the assay with UACC-257 melanoma, 105%; in the assay with HCT-15 colon, 101%; with HT29 colon it was 110%; in the assay on SNB-75 CNS it was 91%. Further, the growth in the assay with SNB-19 CNS is 105%; in the assay on U251 CNS, 98.1%; with PC-3 prostate it was 104%; with SK-MEL-5 melanoma, 114%; in the assay with UACC-62 melanoma, 94%; with LOX IMVI melanoma, 101%. Also, in the assay with SK-MEL-28 melanoma, the growth is 110%.
Consider `CCO/C=N/C1=C(C#N)C(c2ccc(OC)cc2)c2c(c3ccccc3n(C)c2=O)O1` (configuration not stated), for which the growth in the assay with DU-145 prostate is 106%; with K-562 leukemia, 102%; in the assay on MALME-3M melanoma, 96.5%; in the assay with MDA-MB-231 breast it was 101%; in the assay with RXF 393 renal it was 104%; with SF-268 CNS it was 99.2%. Besides, the growth was 101% in the assay with SF-295 CNS; 98.6% in the assay with SF-539 CNS; 102% in the assay with UACC-257 melanoma; 103% in the assay on M14 melanoma; 103% with HCT-15 colon; 78.1% in the assay on SNB-75 CNS. The growth with SNB-19 CNS is 101%; with U251 CNS, 103%; in the assay with PC-3 prostate, 98.4%; in the assay with SK-MEL-5 melanoma, 102%; in the assay on UACC-62 melanoma, 98.7%; in the assay with LOX IMVI melanoma, 99.1%. In addition, in the assay on SK-MEL-28 melanoma, the growth is 110%.
Consider `CCCCOC(=O)c1ccc(NC(=O)C(C)N2CCOCC2)cc1` (configuration not stated), for which the growth is 107% in the assay with DU-145 prostate; 91.1% with K-562 leukemia; 91.8% with MALME-3M melanoma; 102% with MDA-MB-231 breast; 102% with RXF 393 renal; 103% in the assay on SF-268 CNS. In addition, the growth is 101% in the assay with SF-295 CNS; 102% in the assay on SF-539 CNS; 98.3% in the assay with UACC-257 melanoma; 93.7% in the assay on M14 melanoma; 108% in the assay with HCT-15 colon; 107% in the assay on SNB-75 CNS. Besides, the growth in the assay on SNB-19 CNS was 99.5%; with U251 CNS it was 93.2%; with PC-3 prostate it was 72.7%; in the assay on SK-MEL-5 melanoma, 104%; in the assay on UACC-62 melanoma, 95.1%; in the assay with LOX IMVI melanoma, 101%. In addition, the growth with SK-MEL-28 melanoma was 112%.
For the compound `C/C(=N\NC(N)=S)c1nc2ccc(Cl)cc2[nH]1`, the growth in the assay on DU-145 prostate is 34.1%; in the assay with K-562 leukemia it was 39.5%; in the assay on MALME-3M melanoma, 113%; in the assay with MDA-MB-231 breast, 63.2%; with RXF 393 renal, 48.9%; in the assay on SF-268 CNS, 33.2%. Moreover, the growth in the assay with SF-295 CNS is 44.8%; in the assay on SF-539 CNS, 43%; in the assay on UACC-257 melanoma it was 68.8%; with HCT-15 colon it was 35.7%; in the assay with HT29 colon it was 32.8%; in the assay with SNB-75 CNS, 43.6%. The growth was 57.6% with SNB-19 CNS; 49.9% in the assay on U251 CNS; 52.3% with PC-3 prostate; 45.3% in the assay with SK-MEL-5 melanoma; 36.7% with UACC-62 melanoma; 43.7% in the assay on LOX IMVI melanoma. Besides, the growth with SK-MEL-28 melanoma was 68.7%.
As to `Cc1c2c(cn1Cc1ccccc1)CCc1cn(C)nc1-2`, the growth with DU-145 prostate is 111%; in the assay with K-562 leukemia, 58.1%; in the assay with MALME-3M melanoma, 101%; in the assay with MDA-MB-231 breast, 89.5%; in the assay with RXF 393 renal it was 83.9%; in the assay on SF-268 CNS it was 102%. The growth was 57.7% in the assay on SF-295 CNS; 83.1% with SF-539 CNS; 79.3% in the assay on UACC-257 melanoma; 95.1% in the assay on HCT-15 colon; 98% with HT29 colon; 95.9% with SNB-75 CNS. For the same compound, the growth with SNB-19 CNS was 105%; in the assay on U251 CNS it was 97.2%; in the assay with PC-3 prostate, 71.4%; in the assay with SK-MEL-5 melanoma it was 53.5%; with UACC-62 melanoma, 70.4%; with LOX IMVI melanoma it was 85.2%. Also, in the assay on SK-MEL-28 melanoma, the growth was 104%.
`COc1ccc(-c2cn(-c3cccc(C(=O)/C=C/c4cc(OC)c(OC)c(OC)c4)c3)c(=O)[nH]2)cc1`: the growth with DU-145 prostate was 1.51% (active); in the assay on K-562 leukemia, 0.142% (active); in the assay with MALME-3M melanoma, 66.2%; in the assay on MDA-MB-231 breast it was 19.4%; with RXF 393 renal it was -52.8% (active); with SF-268 CNS, 20.1%. Also, the growth is 26.4% with SF-295 CNS; -89.1% (active) with SF-539 CNS; 22.8% in the assay on UACC-257 melanoma; 3.15% (active) with HCT-15 colon; -67.1% (active) in the assay on HT29 colon; 49.6% with SNB-75 CNS. In addition, the growth was 34.2% in the assay on SNB-19 CNS; -51.8% (active) in the assay with U251 CNS; 20.6% with PC-3 prostate; -54% (active) in the assay with SK-MEL-5 melanoma; -42.8% (active) in the assay with UACC-62 melanoma; -68% (active) with LOX IMVI melanoma. In addition, in the assay on SK-MEL-28 melanoma, the growth was -33.9% (active).

The record behind these values is PubChem BioAssay (NCI).
